According to article PMC4336329 (PLoS ONE, 2015):
In all, about 310,000 compounds went through this assay and about 14,000 (4.5%) showed an effect of 50% or more. The effect is printed as a negative number. What follows is part of a selection rich in strong results, with near analogues and random picks from the rest.

What follows are compounds tested against human ether-à-go-go-related gene (hERG) potassium channel (human, UniProt Q12809) (assay: primary screen, population patch clamp on CHO cells stably expressing hERG; higher = less effect of the substance).
human ether-à-go-go-related gene (hERG) potassium channel, sequence (Q12809 whole entry, looked up): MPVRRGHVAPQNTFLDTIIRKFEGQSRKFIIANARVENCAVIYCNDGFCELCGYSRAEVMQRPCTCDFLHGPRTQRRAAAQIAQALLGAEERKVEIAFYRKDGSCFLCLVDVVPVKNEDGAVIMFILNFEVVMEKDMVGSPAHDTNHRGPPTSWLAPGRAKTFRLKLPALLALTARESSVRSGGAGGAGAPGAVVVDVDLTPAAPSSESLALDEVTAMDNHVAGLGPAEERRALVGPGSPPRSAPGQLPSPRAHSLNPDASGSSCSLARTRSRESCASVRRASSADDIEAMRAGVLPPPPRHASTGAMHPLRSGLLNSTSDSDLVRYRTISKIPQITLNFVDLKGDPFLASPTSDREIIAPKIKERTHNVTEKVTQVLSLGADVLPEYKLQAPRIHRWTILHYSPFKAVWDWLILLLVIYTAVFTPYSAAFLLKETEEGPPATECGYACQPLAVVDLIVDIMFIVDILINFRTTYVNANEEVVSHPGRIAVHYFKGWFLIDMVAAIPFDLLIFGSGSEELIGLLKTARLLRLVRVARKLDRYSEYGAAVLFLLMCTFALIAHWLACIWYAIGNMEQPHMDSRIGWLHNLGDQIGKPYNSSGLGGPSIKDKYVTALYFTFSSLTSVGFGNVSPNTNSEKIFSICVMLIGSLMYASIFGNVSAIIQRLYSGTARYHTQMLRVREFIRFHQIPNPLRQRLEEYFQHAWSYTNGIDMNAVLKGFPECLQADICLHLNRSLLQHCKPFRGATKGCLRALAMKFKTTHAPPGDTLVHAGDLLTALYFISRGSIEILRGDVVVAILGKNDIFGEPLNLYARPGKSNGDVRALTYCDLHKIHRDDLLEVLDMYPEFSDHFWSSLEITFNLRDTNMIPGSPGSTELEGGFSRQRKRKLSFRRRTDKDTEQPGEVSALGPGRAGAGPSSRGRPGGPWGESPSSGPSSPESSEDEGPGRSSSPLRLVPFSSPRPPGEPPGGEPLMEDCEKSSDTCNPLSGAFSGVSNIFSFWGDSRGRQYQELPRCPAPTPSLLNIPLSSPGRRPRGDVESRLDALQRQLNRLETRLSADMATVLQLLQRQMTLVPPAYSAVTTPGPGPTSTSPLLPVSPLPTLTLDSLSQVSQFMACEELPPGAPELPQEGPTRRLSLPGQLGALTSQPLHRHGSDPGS
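Note: peak tail current of the secondary pulse compared with the same well before compound.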

Row | Compound | hERG current change (%, negative = inhibition) at 10uM
1 | CCCc1cc(=O)n2nc(N3CCC(C(=O)NCc4ccc(C)o4)CC3)sc2n1 | -61.6%
2 | O=C(/C=C/c1ccc([N+](=O)[O-])cc1)NCc1cccnc1 | -42.7%
3 | Cc1cc(Cl)c(OCCCNCc2ccccc2)c(Br)c1.O=C(O)C(=O)O | -51.8%
4 | COc1ccc(Cl)cc1N1CCN(CCNC(=O)Nc2ccccc2C)CC1 | -40.1%
5 | O=C(NCCS(=O)(=O)N1CCN(c2ccccc2F)CC1)c1ccc(Br)cc1 | 4.45%
6 | CNC(=O)c1ccc(OCc2ccccc2)c(OC)c1 | 3.11%
7 | CC(C)NCCOCCOc1ccc(Cl)cc1Br.O=C(O)C(=O)O | -32.2%
8 | O=c1[nH]c2cc3c(cc2cc1CN(CCCO)C(=S)NCc1ccco1)OCO3 | 12%
9 | COc1cc(CNc2ncc(-c3ccc(Br)cc3)n2C)cc(OC)c1OC.O=C(O)C(=O)O | -49.9%
10 | CCOC(=O)c1c(C)[nH]c(C)c1S(=O)(=O)NCC(=O)Nc1ccccn1 | 17.9%
11 | CN(CC(=O)Nc1ccccc1Cl)C(=O)CN1C(=O)NC(c2ccccc2)(c2ccccc2)C1=O | -66.8%
12 | C[N+](C)(CC#Cc1ccccc1)CC(=O)c1ccc(Cl)cc1 | -28.3%
13 | Nc1ncnc2c1ncn2C1OC(CO)C(O)C1O (stereo not drawn) | 35.7%
14 | CS(=O)(=O)N(CC(=O)N1CCCCCC1)c1cccc([N+](=O)[O-])c1 | -32.7%
15 | CCN(CC)CCCN(Cc1cc2cc3c(cc2[nH]c1=O)OCO3)C(=S)NCCOC | 5.4%
16 | CC(=O)NCCNc1nc2c(-c3cccc(C)c3)nnn2c2ccccc12 | 12.8%
17 | COc1ccc2cc(CCNC(=O)c3ccco3)c(=O)[nH]c2c1 | -2.81%
18 | CN(CC1CCCCO1)C(=O)c1cc(COc2ccc(F)cc2Cl)on1 (stereo not drawn) | -87.1%
19 | CC(=O)N/C(=C\c1ccccc1)C(=O)OCC(=O)N(CC(C)C)c1c(N)n(Cc2ccccc2)c(=O)[nH]c1=O | 6.75%
20 | COc1ccccc1NC(=O)c1nnn(Cc2ccccc2)c1NC(=O)C(F)(F)F | -53%
21 | Fc1ccc(Nc2nnns2)cc1 | 18.2%

Row | Compound | hERG current change (%, negative = inhibition) at 10uM
22 | Cl.NC(=NCCc1ccccc1)NC(=O)c1cc(Cl)ccc1O | -2.39%
23 | COc1ccc(C(=O)C2CCN(CC(=O)Nc3ccccc3F)CC2)cc1 | -17.2%
24 | CCCCN(C)C(=O)c1cc2c(Cl)nc3ccccc3c2s1 | -4.12%
25 | O=C(CCC(=O)N1CCOCC1)NCc1cccc(C(F)(F)F)c1 | -0.171%
26 | CCOc1ncccc1C(=O)NC(C)CCc1ccccc1 (stereo not drawn) | -6.92%
27 | COc1ccc(CNCC(O)COc2ccc(C)cc2[N+](=O)[O-])cc1 (stereo not drawn) | -71.2%
28 | OC1CCCN(CC(O)COC(c2ccccc2)c2ccccc2)C1 (stereo not drawn) | -18%
29 | COCCCn1c(=NC(=O)c2ccccc2)c(C#N)cc2c(=O)n3cccc(C)c3nc21 | -71.5%
30 | O=C(COc1ccccc1)Nc1nc2c(s1)CCCC2 | -20.3%
31 | CC(C)(C)n1nnnc1C(c1ccc(Cl)cc1)N(Cc1cccnc1)Cc1ccco1 (stereo not drawn) | -14.7%
32 | CC(=O)n1cc([C@H]2C=C(C(=O)N3CCN(Cc4ccc5c(c4)OCO5)CC3)O[C@@H](OCCCCO)C2)c2ccccc21 | -32.7%
33 | COc1cc(OC)cc(C(=O)NCCCCc2ccccc2)c1 | -56%
34 | COC(=O)c1ccc(/C=N/OCC(=O)NCc2ccc(F)cc2)cc1 | 17.9%
35 | CC1CC(OC(=O)c2ccccc2)CC(C)N1C.Cl (stereo not drawn) | -5.09%
36 | CCN(CC)c1cc(NCCO)c([N+](=O)[O-])c2nonc12 | -25.1%
37 | NNC(=O)c1oc2nc(-c3ccccc3)cc(-c3ccco3)c2c1N | 0.558%
38 | C/C=C/c1ccc(OCC(O)CNCC(c2ccc(OC)cc2)N(C)C)c(OC)c1.O=C(O)C(=O)O (stereo not drawn) | -66.5%
39 | O=C(c1cc(=O)[nH]c2ccc(Br)cc12)N1CCC2(CC1)OCCO2 | 12.6%
40 | CS(=O)(=O)c1ccc2nc(NC(=O)C3CC(=O)N(c4ccccc4)C3)sc2c1 (stereo not drawn) | -4.25%
41 | COc1cc(/C=C/C(=O)N(Cc2ccccc2)c2ccccn2)cc(OC)c1OC | -23.2%
42 | COC(=O)C1=C(C)N(Cc2ccccc2)C(=O)N[C@H]1c1ccc(Br)cc1 | -10.9%

Row | Compound | hERG current change (%, negative = inhibition) at 10uM
43 | Cn1c(=O)c2cn(-c3ccc4c(c3)OCCO4)cc2n(C)c1=O | 11.3%
44 | COn1c(=O)c(=O)n(OC)c2ccccc21 | -3.45%
45 | CSc1ccccc1C(=O)N1CCCCC1 | -9.98%
46 | CSc1c(CC(=O)Nc2ccccc2Cl)n(Cc2ccccc2)c2ccccc12 | 8.86%
47 | COCCn1c(C)cc(C2=NNC(=Nc3ccc(Cl)cc3Cl)SC2)c1C | 7.57%
48 | CCOc1ccc(CN2CCC(C(=O)N3CCN(c4ccccc4F)CC3)CC2)cc1OC.O=C(O)C(=O)O | -64.8%
49 | CCOC(=O)C1=C(C)N(CC(C)C)C(=O)/C1=C\c1ccc(OCC(=O)Nc2ccccc2)cc1 | -9.9%
50 | COc1ccccc1N1CCN(CCCCOc2ccc(C)cc2C)CC1.O=C(O)C(=O)O | -50.3%
51 | O=C(CNC(=S)N(CCCN1CCOCC1)Cc1cccs1)N1CCOCC1 | -9.74%
52 | Cc1ccc(S(=O)(=O)N(C)Cc2nc(-c3ccncc3)no2)cc1 | -19.5%
53 | O=C(CC1SC(=O)N(Cc2ccc(Cl)cc2)C1=O)Nc1nccs1 (stereo not drawn) | -4.51%
54 | CCOc1ccc(CN(C)CC(=O)Nc2cccc(C)c2)cc1OC | -77%
55 | O=C(NNC(=O)c1ccccn1)c1cccc([N+](=O)[O-])c1 | 8.7%
56 | COc1ccc(C(C)N2CC34C=CC(O3)C(C(=O)O)C4C2=O)cc1 (stereo not drawn) | 8.42%
57 | CC(C)Cn1c(N)c(C(=O)COC(=O)/C=C/c2cccs2)c(=O)n(C)c1=O | -49.9%
58 | CCOC(=O)c1c(C)[nH]c(C)c1S(=O)(=O)N(C)CC(=O)NCc1cccc(C)c1 | -13.3%
59 | O=C(NCC1CCCN(C(=O)CN2CCCCC2)C1)c1ccccc1Cl (stereo not drawn) | 13%
60 | COc1ccc(SCCN2CCN(CC(C)C)CCC2=O)cc1 | -42.9%
61 | Cn1c(NCCCN2CCOCC2)nc2c1c(=O)n(Cc1ccc(Cl)c(Cl)c1)c(=O)n2C | -46%
62 | CCCn1c(O)c(/C=C2\C=NN=C2c2ccccc2)sc1=S | 7.93%
63 | Cc1ccc(S(=O)(=O)Cc2ccc(C(=O)N3CCN(c4cc(C)ccc4C)CC3)o2)cc1 | -18.7%
